From PubChem BioAssay (Tox21) come the findings set out here.

Test [1] in a line: qHTS assay to test for compound auto fluorescence at 535 nm (green) in HEK293 cells (AID 720680). (In qHTS, concentration-response curves come from the screen itself.)
Test [2] is described as follows: qHTS assay to test for compound auto fluorescence at 460 nm (blue) in HEK293 cell free culture (AID 720681). The method, boiled down: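 Compounds were added to cell-free DMEM with 10% FBS and fluorescence read directly. The blue channel used 405 nm excitation and 460 nm emission, with triamterene as the reference fluorophore.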
Test [3] in a line: qHTS assay to test for compound auto fluorescence at 535 nm (green) in HEK293 cell free culture (AID 720682). The method in brief:
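Steps: dispense DMEM/10% FBS into empty wells; pin in compound or DMSO; measure fluorescence at 485/535 nm. Values are fluorescein equivalents.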

A short description of test [4]: qHTS assay to test for compound auto fluorescence at 590 nm (red) in HEK293 cell free culture (AID 720683). The method in brief: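 Cell-free wells of DMEM with 10% FBS received compound, and intrinsic fluorescence was read at excitation/emission 540/590 nm. Values expressed as equivalence to Rose Bengal sodium.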
A short description of test [5]: qHTS assay to test for compound auto fluorescence at 590 nm (red) in HepG2 cell free culture (AID 720684). The method in brief:
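Rose Bengal sodium served as the reference for red signal. Test compounds were dispensed into serum-containing MEM (10% FBS) without cells, and plates were read at 540/590 nm.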

The nature of test [6]: qHTS assay to test for compound auto fluorescence at 535 nm (green) in HepG2 cell free culture (AID 720686).
Test [7] can be described thus: qHTS assay to test for compound auto fluorescence at 460 nm (blue) in HepG2 cells (AID 720687). The method in brief:
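HepG2 cells in MEM with 10% FBS, attached overnight at 37 C, were exposed to compound or DMSO for 1 hr at 37 C, 5% CO2. Blue fluorescence was read at 405/460 nm, with triamterene as reference fluorophore.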

For test [8], the target named is Glucocorticoid receptor (Homo sapiens) (UniProt P04150). The experiment in a line: qHTS assay to identify small molecule agonists of the glucocorticoid receptor (GR) signaling pathway (AID 720691; active = well fitted activation curve with a large enough effect in the signal ratio in the repeat runs, not every such curve was filed as active; the % refers to the signal ratio; note: potency is the fitted concentration of half-maximal effect). The conditions noted are these: GR-bla HeLa, beta-lactamase reporter ratio, 18 h; activation: at 62.4 µM (top of the series). The method in brief: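 Measures GR pathway activation through a GRE-beta-lactamase reporter stably integrated in HeLa cells, with 18 h compound treatment at 37 C and fluorescence detection using a FRET substrate.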

Test [9] in a line: qHTS assay to identify small molecule antagonists of the glucocorticoid receptor (GR) signaling pathway - cell viability counter screen (AID 720693). Note: nearly all actives have a fitted effect of over 55% in size.
Test [10] is described as follows: qHTS assay to identify small molecule antagonists of the androgen receptor (AR) signaling pathway - cell viability counter screen (AID 743033; note: nearly all actives have a fitted effect of over 45% in size).
Test [11] deals with Androgen receptor (Homo sapiens) (UniProt P10275). The experiment in a line: qHTS assay to identify small molecule agonists of the androgen receptor (AR) signaling pathway using the MDA cell line (AID 743040; note: nearly all actives have a fitted effect of over 20% in size; note: potency is the fitted concentration of half-maximal effect). The method, boiled down: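 Luciferase read-out, ONE-Glo, 30 min RT. Cells: MDA-kb2 AR-luc, MMTV promoter with AR and GR response elements. Compound exposure 16 h, 37C, 0% CO2, after 5 h pre-incubation. qHTS agonist mode.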

Test [12] can be described thus: qHTS assay to identify small molecule antagonists of the androgen receptor (AR) signaling pathway using the MDA cell line - cell viability counter screen (AID 743041; note: nearly all actives have a fitted effect of over 45% in size). The method, boiled down:
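Cytotoxicity counter screen: MDA-kb2 AR-luc cells, compound + R1881, 16 h, 37C, 0% CO2; CellTiter-Fluor added at 15.5 h, fluorescence read after 30 min.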

Test [13] concerns the target Androgen receptor (Homo sapiens) (UniProt P10275). The experiment in a line: qHTS assay to identify small molecule antagonists of the androgen receptor (AR) signaling pathway using the MDA cell line (AID 743042; note: nearly all actives have a fitted effect of over 55% in size). The method, boiled down: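 MDA-kb2 breast carcinoma cells carrying MMTV-luciferase (AR/GR responsive) were co-treated with compounds and the agonist R1881 for 16 h at 37C. Inhibition read as ONE-Glo luminescence; CellTiter-Fluor fluorescence measured in parallel for cytotoxicity.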

A short description of test [14]: qHTS assay to test for compound auto fluorescence at 460 nm (blue) in HepG2 cell free culture (AID 720685). The method, boiled down:
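Cell-free plates of MEM plus 10% FBS received 23 nL compound or DMSO vehicle; blue-channel (405/460 nm) intensity scored against triamterene as reference fluorophore.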

Test [15] can be described thus: qHTS assay for identifying genotoxic compounds that show differential cytotoxicity against isogenic chicken DT40 cell lines with known DNA damage response pathways - wild type cell line (AID 743012). Note: nearly all actives have a fitted effect of over 60% in size. Note: potency is the fitted concentration of half-maximal effect. The method in brief:
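Endpoint: CellTiter-Glo luminescence, 30 min RT. Cells: wild type DT40, 300/well. Exposure: compounds in DMSO, 40 h, 37 C/5% CO2, after ~0.5 h pre-incubation.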

The nature of test [16]: qHTS assay for identifying genotoxic compounds that show differential cytotoxicity against isogenic chicken DT40 cell lines with known DNA damage response pathways - Rev3 mutant cell line (AID 743014). Note: nearly all actives have a fitted effect of over 55% in size. Note: potency is the fitted concentration of half-maximal effect.
The nature of test [17]: qHTS assay for identifying genotoxic compounds that show differential cytotoxicity against isogenic chicken DT40 cell lines with known DNA damage response pathways - Rad54/Ku70 mutant cell line (AID 743015). Note: nearly all actives have a fitted effect of over 60% in size. Note: potency is the fitted concentration of half-maximal effect.
Test [18] has as its target Glucocorticoid receptor (Homo sapiens) (UniProt P04150). Kind of test: qHTS assay to identify small molecule antagonists of the glucocorticoid receptor (GR) signaling pathway (AID 720692; active = well fitted inhibition curve with a large enough effect in the signal ratio in the repeat runs, not every such curve was filed as active; the % refers to the signal ratio). The method, boiled down:
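Tox21 10K library screened in concentration-response for blockade of dexamethasone (5 nM final)-induced GRE-bla reporter activity in HeLa cells; 18 h treatment, fluorescence read.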

The target of test [19] is Androgen receptor (Homo sapiens) (UniProt P10275). The experiment in a line: qHTS assay to identify small molecule antagonists of the androgen receptor (AR) signaling pathway (AID 743035; active = well fitted inhibition curve with a large enough effect in the signal ratio in the repeat runs, not every such curve was filed as active; the % refers to the signal ratio). The method in brief: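 R1881 agonist challenge of a HEK293 UAS-beta-lactamase AR reporter line in the presence of compound (16 h, 37C); signal taken as FRET fluorescence after 2 h with LiveBLAzer B/G substrate at room temperature.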

For test [20] the target is unchanged. Kind of test: qHTS assay to identify small molecule agonists of the androgen receptor (AR) signaling pathway (AID 743036; active = well fitted activation curve with a large enough effect in the signal ratio in the repeat runs, with a control signal flat, not every such curve was filed as active; the % refers to the signal ratio; note: potency is the fitted concentration of half-maximal effect). The method in brief: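 Reporter line: GeneBLAzer AR-UAS-bla-GripTite (HEK293). Steps: plate cells, 4 h rest, add compounds, 16 h at 37C, add LiveBLAzer B/G substrate, 2 h at RT, read fluorescence.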

The structures appear in SMILES notation. Inconclusive results are not listed. The source made the active and inactive calls. Unless noted, calls come from the whole dose curve; as a rule, active = well fitted curve in the direction sought with a large enough effect in the repeat runs; inconclusive = weak or mixed curves; inactive = no such curve, though single readings can be large; an effect the other way counts as inactive or inconclusive.

Chain of Androgen receptor (Homo sapiens) (P10275 whole entry, looked up): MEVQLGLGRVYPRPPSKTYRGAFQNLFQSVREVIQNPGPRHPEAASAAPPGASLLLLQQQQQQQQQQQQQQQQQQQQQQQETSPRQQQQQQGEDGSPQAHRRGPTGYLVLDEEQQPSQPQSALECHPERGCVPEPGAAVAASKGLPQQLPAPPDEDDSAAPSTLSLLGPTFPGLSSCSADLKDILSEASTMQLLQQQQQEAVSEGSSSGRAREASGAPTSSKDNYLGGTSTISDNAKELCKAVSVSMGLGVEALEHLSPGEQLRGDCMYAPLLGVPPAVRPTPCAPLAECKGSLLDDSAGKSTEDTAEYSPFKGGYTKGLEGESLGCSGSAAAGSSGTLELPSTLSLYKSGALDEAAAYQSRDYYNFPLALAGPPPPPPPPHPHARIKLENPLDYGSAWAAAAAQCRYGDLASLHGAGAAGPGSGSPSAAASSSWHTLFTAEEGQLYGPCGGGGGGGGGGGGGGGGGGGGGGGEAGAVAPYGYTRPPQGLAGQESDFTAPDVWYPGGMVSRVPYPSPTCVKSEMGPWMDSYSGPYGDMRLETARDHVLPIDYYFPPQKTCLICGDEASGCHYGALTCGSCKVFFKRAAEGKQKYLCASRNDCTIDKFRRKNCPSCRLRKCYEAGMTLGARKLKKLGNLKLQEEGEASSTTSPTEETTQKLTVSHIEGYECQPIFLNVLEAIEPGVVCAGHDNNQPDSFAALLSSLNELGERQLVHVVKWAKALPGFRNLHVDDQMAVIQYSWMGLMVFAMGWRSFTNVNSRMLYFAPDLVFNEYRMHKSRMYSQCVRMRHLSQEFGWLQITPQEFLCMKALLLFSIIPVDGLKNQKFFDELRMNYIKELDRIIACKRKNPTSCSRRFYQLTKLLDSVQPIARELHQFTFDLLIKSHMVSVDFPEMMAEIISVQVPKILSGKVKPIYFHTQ
Chain of Glucocorticoid receptor (Homo sapiens) (P04150 whole entry, looked up): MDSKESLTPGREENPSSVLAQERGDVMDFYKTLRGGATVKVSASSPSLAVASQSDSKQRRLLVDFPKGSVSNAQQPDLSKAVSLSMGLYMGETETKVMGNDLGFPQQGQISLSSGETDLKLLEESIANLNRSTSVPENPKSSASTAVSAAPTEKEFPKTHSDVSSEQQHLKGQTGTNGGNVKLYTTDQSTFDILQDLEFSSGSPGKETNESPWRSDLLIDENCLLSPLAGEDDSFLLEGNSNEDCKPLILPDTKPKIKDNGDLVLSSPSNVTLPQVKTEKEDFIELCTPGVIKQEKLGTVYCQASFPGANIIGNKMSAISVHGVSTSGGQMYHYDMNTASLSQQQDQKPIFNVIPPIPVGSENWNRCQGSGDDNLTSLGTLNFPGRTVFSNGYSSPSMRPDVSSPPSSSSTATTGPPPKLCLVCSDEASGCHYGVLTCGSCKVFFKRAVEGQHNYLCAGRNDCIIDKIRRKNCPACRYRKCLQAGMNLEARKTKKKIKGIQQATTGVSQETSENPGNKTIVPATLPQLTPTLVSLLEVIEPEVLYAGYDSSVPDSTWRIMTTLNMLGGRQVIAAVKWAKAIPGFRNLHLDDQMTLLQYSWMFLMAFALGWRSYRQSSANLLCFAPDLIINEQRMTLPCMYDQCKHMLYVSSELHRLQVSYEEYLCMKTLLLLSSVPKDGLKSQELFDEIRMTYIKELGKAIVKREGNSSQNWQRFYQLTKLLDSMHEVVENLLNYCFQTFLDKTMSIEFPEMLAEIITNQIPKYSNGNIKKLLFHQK

For `COc1cc(C)c(/C=C/C(C)=C/C=C/C(C)=C/C(=O)O)c(C)c1C`, the Potency entry in test [1], in [2], in test [3], in test [4], in test [5] and in test [6] was “inactive” in each case. Further, the Potency entry in test [8], in test [9], in [10], in test [11], in test [12] and in test [13] was “inactive” in each case. In [7], the call was inactive.

For `CO[C@H]1C[C@@H]2CC[C@@H](C)[C@@](O)(O2)C(=O)C(=O)N2CCCC[C@H]2C(=O)O[C@H]([C@H](C)C[C@@H]2CC[C@@H](OC(=O)C(C)(CO)CO)[C@H](OC)C2)CC(=O)[C@H](C)/C=C(\C)[C@@H](O)[C@@H](OC)C(=O)[C@H](C)C[C@H](C)/C=C/C=C/C=C/1C`, the Potency result in test [1], in test [2], in [3], in test [4], in test [5] and in test [15] was “inactive” throughout. Further, the Potency entry in test [16], in test [17], in test [10] and in [12] was “inactive” each time. Moreover, the result in [14] and in test [7] was inactive.

Regarding `CCCCCCCCCCCC(=O)OC[C@@H](O)C1OC[C@H](O)[C@H]1O` (stereo not given in full), the Potency result in test [1], in test [2], in [3], in test [4], in test [5] and in test [6] was “inactive” each time. For the same compound, the Potency entry in test [8], in [18], in [9], in test [15], in test [16] and in test [17] was “inactive” in each case. The Potency result in test [10] was “inactive”. The call in test [7] was inactive.

On to `CCCCCCCCCCCCOCCCN`, for which the Potency entry in test [1], in test [2], in test [3], in [5], in [6] and in test [8] was “inactive” each time. For the same compound, the Potency entry in test [18], in test [9], in test [15], in [16], in test [17] and in test [10] was “inactive” in each case. In addition, the Potency result in [19], in test [20], in [11], in test [12] and in test [13] was “inactive” each time. For the same compound, the compound was called inactive in [14] and in [7].

Turning to `CCC(=O)OCC(=O)[C@@]1(OC(=O)CC)[C@H](C)C[C@H]2[C@H]3[C@H]([C@@H](O)C[C@@]21C)[C@@]1(C)C=CC(=O)C=C1C[C@H]3Cl`, the Potency result in test [1], in test [2], in [3], in [4], in test [5] and in [6] was “inactive” each time. Besides, the Potency entry in test [9], in [16], in test [10], in test [19] and in test [13] was “inactive” each time. Moreover, the compound was classed as inactive in [7]. The Potency in [8] was 0.0204 µM (active); in test [20], 0.144 µM (active); in [11] it was 0.0403 µM (active).

Take `CN=C(NC)NCc1ccccc1`: the Potency result in test [1], in [2], in test [3], in [4], in test [5] and in test [6] was “inactive” throughout. In addition, the Potency entry in [8], in test [18], in test [9], in test [15], in test [16] and in test [17] was “inactive” throughout. Further, the Potency entry in test [10] and in [12] was “inactive” each time. For the same compound, the compound was called inactive in [7].

For the compound `C=C1/C(=C\C=C2/CCC[C@]3(C)[C@@H]([C@H](C)OCCC(C)(C)O)CC[C@@H]23)C[C@@H](O)C[C@@H]1O`, the Potency entry in test [1], in [2], in test [3], in [4], in [5] and in [10] was “inactive” in each case. Besides, the Potency result in test [12] was “inactive”. Moreover, the outcome in test [14] and in [7] was inactive. Besides, the Potency was 8.41 µM (active) in test [15], 13.3 µM (active) in [16] and 13.3 µM (active) in [17].
